The nature of test [1]: small molecules captured by biotinylated probe aFSTL3 – biochemical, small-molecule microarray, fluorescence 635/667, stem cell growth factor project, primary screen (AID 1064).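 Note: measures binding of the biotinylated anti-FSTL3 antibody to printed compounds.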 The following applies: higher = more signal.
Test [2] can be described thus: binders from COS7 lysate, DM2A8 probe, primary screen, torsin A project, cell lysate, small-molecule microarray, fluorescence 635/667 (AID 1065). The following applies: higher = more signal, COS7 lysate expressing mutant human TOR1A.
A short description of test [3]: small molecules captured by biotinylated probe aFGF2 – biochemical, small-molecule microarray, fluorescence 635/667, stem cell growth factor project, primary screen (AID 1067).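 Note: measures binding of biotinylated aFGF2 protein to printed compounds on slides; z-score merges feature fluorescence and signal-to-noise across triplicate slides.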 The following applies: higher = more signal.
Test [4] is described as follows: small molecules captured by biotinylated probe aFGF10 – biochemical, small-molecule microarray, fluorescence 635/667, stem cell growth factor project, primary screen (AID 1071).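 Note: score merges 667 nm spot intensity and signal to noise from triplicate slides.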 The following applies: higher = more signal.
Test [5] has as its target Neurogenic locus notch homolog protein 2 (Homo sapiens) (UniProt Q04721). Put plainly: small molecules binding Notch2 protein – biochemical, small-molecule microarray, 635 nm fluorescence, stem cell growth factors, primary screen (AID 1073). The following applies: higher = more signal.
The target of test [6] is Pro-neuregulin-1, membrane-bound isoform (Homo sapiens) (UniProt Q02297). Put plainly: small molecules binding neuregulin-1 protein – biochemical, small-molecule microarray, fluorescence 635/667, psychiatric disease protein project, primary screen (AID 1075).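 Note: score combines 667 nm spot fluorescence with signal to noise.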 The following applies: NRG1 binding, 635 nm fluorescence, higher = more signal.
Test [7] deals with Neuregulin-1 EGF-like domain. The test is described as follows: small molecules binding NRG1 EGF domain – biochemical, small-molecule microarray, 635 nm fluorescence, primary screen (AID 1081).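 Note: binding of the protein to compounds printed on small-molecule microarray slides.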 The following applies: higher = more signal.
A short description of test [8]: FRG1 expression reporter modulators in myotubes – cell-based, C2C12 myotubes, firefly/Renilla luciferase, luminescence, FRG1 inhibition for FSHD, primary screen (AID 1084). The following applies: FRG1 promoter luciferase, higher = more signal, called active from +8 up or from −8 down.
The nature of test [9]: small molecules captured by biotinylated probe aFST – biochemical, small-molecule microarray, fluorescence 635/667, stem cell growth factor project, primary screen (AID 1086).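 Note: score merges 667 nm fluorescence with signal-to-noise of each printed compound spot.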 The following applies: higher = more signal.
Test [10] in a line: binders of probe aHhip on microarray, primary screen, stem cell growth factor project, biochemical, small-molecule microarray, fluorescence 635/667 (AID 1087).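 Note: score merges spot fluorescence at 667nm with spot signal to noise ratio.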 The following applies: higher = more signal.
Test [11] deals with PRMT1 (protein arginine N-methyltransferase 1). The test is described as follows: small molecules binding arginine methyltransferase PRMT1 – biochemical, small-molecule microarray, 635 nm fluorescence, primary screen (AID 1088).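 Note: binding of Prmt1 protein to compounds spotted on small-molecule microarray slides.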 The following applies: higher = more signal.
The nature of test [12]: growth effects on S. cerevisiae YJM789 – YJM789 clinical isolate, OD600, 24 h, basal, primary screen (AID 1089).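 Note: growth of clinical yeast isolate S. cerevisiae YJM 789 seeded 1000 cells per well; test concentration not given here.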 The following applies: higher = more signal, called active from +8 up or from −8 down.
Test [13] is described as follows: S. pombe growth modifiers, basal conditions – strain 972, OD600, 24 h, no modulator, primary screen (AID 1090).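 Note: basal condition with compound alone and no growth modifier present; test concentration not given here.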 The following applies: S. pombe 972 growth, higher = more signal, called active from +8 up or from −8 down.
A short description of test [14]: budding yeast growth modifiers under rapamycin – strain BY4716, OD600, 96 h, primary screen (AID 1091). Note: test concentration not given here. The following applies: S. cerevisiae BY4716 + rapamycin, higher = more signal, called active from +8 up or from −8 down.
The target of test [15] is Torsin-1A-interacting protein 2 (Homo sapiens) (UniProt Q8NFQ8). The test is described as follows: small molecules binding lysate-expressed LULL1 – cell lysate, human LULL1 lysate, 635/667 nm fluorescence, primary screen (AID 1092).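 Note: probe is lysate of COS7 cells overexpressing human LULL1; score merges per-feature 667 nm fluorescence with signal-to-noise.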 The following applies: small-molecule microarray, hLULL1 lysate binding, 635 nm fluorescence; higher = more signal.
Test [16] is described as follows: optical density change of DRC41 E. coli – strain DRC41, OD650, 24 h, E. coli filamentation project, primary screen (AID 1093).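 Note: MC1000 strain lacking acrAB efflux and sulA so SOS filamentation is blocked; test concentration not given here.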 The following applies: E. coli DRC41 growth, higher = more signal, called active from +8 up or from −8 down.
Test [17] is described as follows: probe aLefty2 binding to arrayed compounds – biochemical, biotinylated probe, 635/667 nm fluorescence, primary screen (AID 1094).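 Note: score merges spot fluorescence near 667 nm with spot signal-to-noise ratio.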 The following applies: small-molecule microarray, higher = more signal.
Test [18] concerns Noggin (protein binding on small-molecule microarray). The test is described as follows: small molecules binding Noggin protein – biochemical, 635/667 nm fluorescence, primary screen (AID 1095).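 Note: score merges 667 nm feature fluorescence with signal to noise over triplicate slides.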 The following applies: 635 nm fluorescence, higher = more signal.
The target of test [19] is Neurogenic locus notch homolog protein 3 (Homo sapiens) (UniProt Q9UM47). The test is described as follows: small molecules binding NOTCH3 protein – biochemical, 635/667 nm fluorescence, primary screen (AID 1096). The following applies: small-molecule microarray, 635 nm fluorescence, higher = more signal.
A short description of test [20]: probe aEGFR binding to arrayed compounds – biochemical, biotinylated probe, 635/667 nm fluorescence, primary screen (AID 1097).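 Note: probe is a biotinylated anti-EGFR antibody binding compounds printed on slides; score combines fluorescence near 667 nm and signal to noise of each spot.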 The following applies: small-molecule microarray, higher = more signal.

Data on nine compounds can be found in PubChem BioAssay.

The source made the active and inactive calls.

Pro-neuregulin-1, membrane-bound isoform (Homo sapiens), sequence (Q02297 whole entry, looked up, the tested form may be a part, canonical isoform): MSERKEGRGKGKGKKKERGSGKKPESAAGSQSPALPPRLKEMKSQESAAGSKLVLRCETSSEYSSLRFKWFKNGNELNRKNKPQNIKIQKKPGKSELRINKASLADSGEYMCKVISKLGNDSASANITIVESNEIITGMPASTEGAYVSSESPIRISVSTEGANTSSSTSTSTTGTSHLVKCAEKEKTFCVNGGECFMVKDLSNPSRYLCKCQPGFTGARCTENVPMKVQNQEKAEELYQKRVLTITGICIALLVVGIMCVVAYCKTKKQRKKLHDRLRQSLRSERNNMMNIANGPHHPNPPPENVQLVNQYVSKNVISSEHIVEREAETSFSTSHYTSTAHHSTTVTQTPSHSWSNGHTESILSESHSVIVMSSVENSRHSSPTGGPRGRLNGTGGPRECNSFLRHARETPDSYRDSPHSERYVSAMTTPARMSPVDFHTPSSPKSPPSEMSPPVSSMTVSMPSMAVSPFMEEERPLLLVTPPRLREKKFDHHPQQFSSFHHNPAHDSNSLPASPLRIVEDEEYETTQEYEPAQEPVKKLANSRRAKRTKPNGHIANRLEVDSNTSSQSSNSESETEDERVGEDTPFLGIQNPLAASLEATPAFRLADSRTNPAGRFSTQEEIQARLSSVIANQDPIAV
Neurogenic locus notch homolog protein 2 (Homo sapiens), sequence (Q04721 whole entry, looked up, canonical isoform): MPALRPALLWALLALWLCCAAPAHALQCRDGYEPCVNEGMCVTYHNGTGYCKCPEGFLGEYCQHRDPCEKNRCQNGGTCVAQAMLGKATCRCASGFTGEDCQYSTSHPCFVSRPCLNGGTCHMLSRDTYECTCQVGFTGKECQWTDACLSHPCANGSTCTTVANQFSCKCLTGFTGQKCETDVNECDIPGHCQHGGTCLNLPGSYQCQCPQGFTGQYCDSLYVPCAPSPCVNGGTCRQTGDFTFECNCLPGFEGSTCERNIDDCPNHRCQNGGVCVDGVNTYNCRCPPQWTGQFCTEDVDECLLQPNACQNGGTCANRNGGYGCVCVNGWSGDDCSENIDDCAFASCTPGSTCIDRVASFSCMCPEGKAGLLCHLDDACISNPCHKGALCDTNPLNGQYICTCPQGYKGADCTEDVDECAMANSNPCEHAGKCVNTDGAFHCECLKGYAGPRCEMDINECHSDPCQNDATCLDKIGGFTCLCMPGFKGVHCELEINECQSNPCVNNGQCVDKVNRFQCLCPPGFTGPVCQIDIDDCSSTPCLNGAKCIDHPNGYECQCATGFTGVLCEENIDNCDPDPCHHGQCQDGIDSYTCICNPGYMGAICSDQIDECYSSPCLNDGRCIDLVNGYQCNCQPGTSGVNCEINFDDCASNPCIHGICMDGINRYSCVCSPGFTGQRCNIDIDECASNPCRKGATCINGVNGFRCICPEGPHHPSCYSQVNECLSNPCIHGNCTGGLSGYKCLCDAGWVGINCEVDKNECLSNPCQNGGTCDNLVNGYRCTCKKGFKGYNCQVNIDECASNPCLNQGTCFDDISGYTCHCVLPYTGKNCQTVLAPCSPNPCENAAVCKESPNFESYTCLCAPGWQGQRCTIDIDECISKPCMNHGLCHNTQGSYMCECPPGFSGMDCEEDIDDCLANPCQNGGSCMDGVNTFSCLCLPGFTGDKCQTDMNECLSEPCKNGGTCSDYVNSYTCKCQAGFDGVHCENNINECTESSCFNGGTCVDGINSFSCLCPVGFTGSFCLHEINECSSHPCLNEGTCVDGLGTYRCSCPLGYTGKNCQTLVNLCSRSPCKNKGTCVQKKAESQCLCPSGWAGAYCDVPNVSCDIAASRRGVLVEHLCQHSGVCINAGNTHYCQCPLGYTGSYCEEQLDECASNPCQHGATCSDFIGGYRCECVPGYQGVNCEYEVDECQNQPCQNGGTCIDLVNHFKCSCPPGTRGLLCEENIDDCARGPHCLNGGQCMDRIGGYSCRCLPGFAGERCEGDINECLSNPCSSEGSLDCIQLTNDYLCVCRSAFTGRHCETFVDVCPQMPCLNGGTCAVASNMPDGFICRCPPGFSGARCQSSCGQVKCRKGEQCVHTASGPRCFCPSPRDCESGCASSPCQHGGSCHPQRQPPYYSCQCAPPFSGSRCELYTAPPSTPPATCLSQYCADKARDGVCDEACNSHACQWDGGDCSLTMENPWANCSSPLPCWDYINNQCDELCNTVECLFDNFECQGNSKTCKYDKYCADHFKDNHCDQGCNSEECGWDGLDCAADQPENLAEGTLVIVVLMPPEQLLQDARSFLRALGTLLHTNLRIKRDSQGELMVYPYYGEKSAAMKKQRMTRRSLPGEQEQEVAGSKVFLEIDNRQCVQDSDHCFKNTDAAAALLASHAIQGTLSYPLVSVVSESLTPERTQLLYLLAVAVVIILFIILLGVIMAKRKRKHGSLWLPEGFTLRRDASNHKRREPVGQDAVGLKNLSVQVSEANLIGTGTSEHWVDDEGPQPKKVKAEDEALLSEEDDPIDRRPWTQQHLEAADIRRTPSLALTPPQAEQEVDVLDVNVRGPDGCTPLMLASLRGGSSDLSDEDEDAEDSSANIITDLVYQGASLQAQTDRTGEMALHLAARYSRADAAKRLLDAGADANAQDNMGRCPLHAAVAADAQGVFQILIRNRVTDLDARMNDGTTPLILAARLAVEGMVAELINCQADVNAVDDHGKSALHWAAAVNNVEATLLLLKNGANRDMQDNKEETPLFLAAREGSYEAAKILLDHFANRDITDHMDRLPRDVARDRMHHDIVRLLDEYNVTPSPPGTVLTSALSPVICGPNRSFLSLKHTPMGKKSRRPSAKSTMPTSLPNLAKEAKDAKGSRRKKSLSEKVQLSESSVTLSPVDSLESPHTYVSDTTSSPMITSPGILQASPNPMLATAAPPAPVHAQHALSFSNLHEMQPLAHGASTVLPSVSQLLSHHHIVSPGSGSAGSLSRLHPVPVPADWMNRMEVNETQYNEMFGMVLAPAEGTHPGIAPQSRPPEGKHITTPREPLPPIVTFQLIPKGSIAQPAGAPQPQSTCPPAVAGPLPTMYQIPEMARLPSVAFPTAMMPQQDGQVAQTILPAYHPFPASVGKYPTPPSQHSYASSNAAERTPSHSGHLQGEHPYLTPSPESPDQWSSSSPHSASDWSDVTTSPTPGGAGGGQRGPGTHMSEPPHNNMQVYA
Torsin-1A-interacting protein 2 (Homo sapiens), sequence (Q8NFQ8 whole entry, looked up): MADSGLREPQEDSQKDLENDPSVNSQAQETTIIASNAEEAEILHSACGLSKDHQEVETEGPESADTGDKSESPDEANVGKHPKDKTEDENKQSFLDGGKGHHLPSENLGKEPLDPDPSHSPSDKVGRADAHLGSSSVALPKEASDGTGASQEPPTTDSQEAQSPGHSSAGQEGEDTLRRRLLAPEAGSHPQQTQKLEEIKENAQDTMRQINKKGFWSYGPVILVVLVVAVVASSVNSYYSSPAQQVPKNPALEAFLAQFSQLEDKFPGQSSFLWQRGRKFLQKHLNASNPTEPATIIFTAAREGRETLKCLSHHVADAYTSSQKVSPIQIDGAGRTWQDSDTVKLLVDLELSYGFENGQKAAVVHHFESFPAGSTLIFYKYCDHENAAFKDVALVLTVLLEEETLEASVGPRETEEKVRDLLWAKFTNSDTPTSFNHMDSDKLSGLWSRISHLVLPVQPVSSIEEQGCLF

As to `[N-]=[N+]=NCc1ccccc1[C@@H]1OC(c2ccc(OCCCO)cc2)=N[C@]1(CCS(=O)(=O)c1ccccc1)C(=O)NCCN1CCOCC1`, the composite z-score came to 0.21 in test [1]; 0.631 in [2]; 0.269 in test [3]; 0.918 in test [4]; 1.65 in [5]; 1.99 in test [6]. Also, the composite z-score in [7] turned out to be 1.31; in test [9], 1.87; in test [10] it was 0.156; in [11], 1.53; in test [15] it was 3.37; in [17], 0.0542. Also, the composite z-score came to 1.78 in test [18], 1.04 in test [19] and 0.208 in test [20]. The z-score in test [8] is 1.97 (inactive); in [12] it was 0.36 (inactive); in test [13], 0.517 (inactive); in [14], 0.766 (inactive); in test [16] it was 0.283 (inactive).

Turning to `CN(C)C(=O)[C@@]1(Cc2ccccc2CN=[N+]=[N-])N=C(c2ccc(OCCCO)cc2)O[C@H]1c1ccccc1`, the composite z-score is 0.214 in test [1]; -0.163 in [2]; 0.0575 in [3]; 0.663 in test [4]; 0.604 in test [5]; 1.17 in [6]. Besides, the composite z-score in test [7] was 0.91; in [9] it was 0.46; in test [10], -0.169; in [11], 1.32; in test [15] it was 3.32; in test [17], 0.0561. Moreover, the figures for the composite z-score in test [18], in [19] and in test [20] were 0.788, 0.301 and -0.0356, respectively. The z-score in [8] was -2.25 (inactive); in [12], 0.365 (inactive); in test [13] it was 0.0586 (inactive); in test [14], 34.7 (active); in [16], 0.632 (inactive).

For `Cc1ccc(S[C@]2(C(=O)NCC(F)(F)F)CC(=O)N(C(C)C)[C@@H]2c2ccc(CO)cc2I)cc1`, the composite z-score was 0.163 in test [1]; -0.98 in test [2]; -0.04 in [3]; 0.0063 in test [4]; -0.806 in test [5]; 1.08 in test [6]. Further, the composite z-score in test [7] is -0.395; in test [9] it was -0.349; in test [10] it was -0.374; in test [11], -0.466; in test [15] it was 1.15; in test [17] it was -0.0873. In addition, the composite z-score in [18] was -1.13; in test [19] it was -1.01; in test [20] it was -0.2. Moreover, the z-score is -0.0636 (inactive) in test [8]; -0.0408 (inactive) in test [12]; -0.704 (inactive) in [13]; 2.23 (inactive) in test [14]; 0.0493 (inactive) in test [16].

In the case of `COc1ccc(C(O)C2C=CC3C(=O)NC(=O)C3N2Nc2ccccn2)cc1` (stereo not given), the composite z-score is -0.0118 in test [1]; -0.765 in [2]; 0.0143 in test [3]; 0.585 in test [4]; 0.891 in [5]; 0.843 in test [6]. Besides, the composite z-score in test [7] was 0.844; in test [9] it was 0.357; in test [10], -0.159; in test [11], 0.425; in test [15], 0.665; in [17], 0.251. The composite z-score in test [18] amounted to 0.195; in [19], 0.49; in [20], 0.164. Also, the z-score in test [8] is 1 (inactive); in [12] it was 0.181 (inactive); in test [13], 0.312 (inactive); in [14] it was 0.359 (inactive); in test [16], -0.434 (inactive).

For the compound `O=C(NCC(F)(F)F)[C@@H]1c2ccccc2C(=O)N(C2CCCCC2)[C@H]1c1ccc(CO)cc1`, the composite z-score in [1] was -0.176; in test [2], -0.527; in test [3], -0.116; in test [4], 0.0931; in test [5] it was 0.154; in test [6] it was 1.61. Besides, the composite z-score in test [7] was 0.611; in test [9], 0.249; in [10], 0.0505; in test [11], 0.311; in [15], 1.76; in test [17], -0.117. In addition, the composite z-score in test [18] was 0.276; in test [19], 0.254; in test [20], -0.0987. The z-score in test [8] is -1.46 (inactive); in [12] it was 0.936 (inactive); in test [13] it was 0.372 (inactive); in test [14], 0.963 (inactive); in [16], 0.674 (inactive).

With `COCCOC(=O)N1C(=O)[C@@]2(c3cc(C#CCCO)ccc31)[C@H](C(=O)N1CCN(c3ncccn3)CC1)[C@H]1C(=O)O[C@H](c3ccccc3)[C@H](c3ccccc3)N1[C@@H]2c1ccccc1OCCO`, the composite z-score is -0.545 in test [1]; 0.217 in test [2]; -0.0546 in test [3]; 0.537 in test [4]; 1.3 in test [5]; 1.37 in test [6]. Further, the composite z-score is 1.15 in test [7]; 0.335 in [9]; -0.0296 in test [10]; 1.55 in test [11]; 2.98 in test [15]; -0.114 in test [17]. Moreover, the composite z-score was determined as 0.791 in test [18], 0.846 in [19] and 0.268 in [20]. The z-score is -0.428 (inactive) in [8]; 0.335 (inactive) in test [12]; 0.411 (inactive) in test [13]; 3.34 (inactive) in [14]; 1.84 (inactive) in test [16].

Consider `O=C1O[C@H](c2ccccc2)[C@H](c2ccccc2)N2[C@H]1[C@@H](C(=O)O)[C@]1(C(=O)Nc3ccc(C#CCCO)cc31)[C@H]2c1ccc(O)cc1`, for which the composite z-score in test [1] was 1.32; in [2], 0.502; in test [3], 0.0248; in test [4] it was -0.0925; in [5] it was -0.665; in [6], 0.957. The composite z-score in test [7] was 0.708; in test [9] it was 0.481; in [10] it was 0.437; in test [11] it was -0.685; in test [15], 0.782; in test [17] it was 0.541. Further, the composite z-score in test [18] was -0.228; in test [19] it was -0.557; in [20] it was 0.186. The z-score is 0.482 (inactive) in test [8]; 0.396 (inactive) in test [12]; -0.228 (inactive) in test [13]; 0.385 (inactive) in test [14]; 1.57 (inactive) in test [16].

For the compound `O=C1O[C@H](c2ccccc2)[C@H](c2ccccc2)N2[C@H]1[C@@H](C(=O)N1CCN(c3ncccn3)CC1)[C@]1(C(=O)Nc3ccc(C#CC4=CCCCC4)cc31)[C@H]2c1ccc(O)cc1`, the composite z-score in [1] was -0.001; in [2] it was 0.542; in [3], -0.0523; in test [4], 0.768; in test [5], 1.28; in [6] it was 1.11. Besides, the composite z-score in test [7] is 1.24; in test [9], 0.502; in test [10] it was -0.201; in [11], 1.54; in test [15] it was 2.76; in test [17], -0.0313. The composite z-score was 0.555 in test [18], 0.79 in [19] and 0.0624 in [20]. In addition, the z-score is -0.63 (inactive) in test [8]; 1.92 (inactive) in test [12]; 1.48 (inactive) in test [13]; 2.97 (inactive) in [14]; 0.454 (inactive) in test [16].

With `O=C1OCC=C[C@H]2OC34C=CCN(CCN5CCOCC5)C(=O)[C@H]3N(CCCO)C(=O)[C@@H]4[C@@H]12` (stereo not given in full), the composite z-score in [1] is -0.206; in test [2] it was -0.426; in [3], -0.139; in test [4] it was -0.02; in test [5], -0.146; in test [6], -0.125. Besides, the composite z-score is 0.59 in [7]; -0.382 in test [9]; -0.0003 in test [10]; -0.102 in [11]; 0.477 in test [15]; -0.208 in test [17]. Besides, the composite z-score in test [18] is 0.219; in test [19], 0.314; in test [20], -0.128. The z-score in test [8] is 1.78 (inactive); in test [12], 0.0736 (inactive); in [13], -0.454 (inactive); in test [14], 0.238 (inactive); in test [16] it was 0.681 (inactive).
